PINK1 modulator = A Quantitative High throughput Screen to Identify Chemical Modulators of PINK1 Expression; AID 624263, 2012; Potency, µM (titrated, usually from 76.6 µM), most hits filed as activators; PINK1 immunofluorescence, high-content cytometry, 24 h; hit rate 0.2% among 410,000; active means well fitted activation curve with a large enough effect; inconclusive means small, poorly fitted or top-dose-only effect; cell line not stated here; further: nearly all actives have a fitted effect of over 65% in size
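Cells are seeded, rested 12 hours, then given compound at five concentrations or DMSO for 24 hours. After fixation, blocking and antibody staining, PINK1 amount and mitochondrial localization are scored; CCCP serves as control.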
SW480 rerep = A quantitative high throughput screen for small molecules that induce DNA re-replication in SW480 colon adenocarcinoma cells | SW480 DNA re-replication, Hoechst DNA content imaging, 48 h | Potency, µM (series often up to 46.1 µM), usual class: activators | hit rate 1.8% among 340,000 | AID 624297, 2012; further: nearly all actives have a fitted effect of over 55% in size
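SW480 cells exposed to compounds for 48 hr at 37 C, 5% CO2, then Hoechst-stained 40 min. Nuclear DNA content imaged by fluorescence scanning (405 nm excitation, 500-530 nm emission); re-replication scored as increased high-intensity nuclei.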
MCF10A rerep = A quantitative high throughput screen for small molecules that induce DNA re-replication in MCF 10a normal breast cells | MCF 10A DNA re-replication, Hoechst nuclear intensity, 48 h | AID 624296, 2012 | hit rate 2.9% among 350,000 | Potency, µM (series often up to 46.1 µM), actives largely listed as activators; further: nearly all actives have a fitted effect of over 50% in size
ATXN2 expr inh = Primary qHTS for Inhibitors of ATXN expression. HEK-293 ATXN2-luciferase reporter, luminescence, 24 h. Potency, µM (series often up to 57 µM), most hits filed as inhibitors. hit rate 0.72% among 360,000. AID 1745845, 2022; further: nearly all actives have a fitted effect of over 55% in size
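qHTS (up to 57 uM final) was run with 24 h compound exposure of reporter cells at 37 °C. Each well was multiplexed: SteadyGlo luminescence measured ATXN2-luciferase expression after a fluorogenic Gly-Phe-AFC viability readout (25 uM final).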
IL1B secr inh = qHTS for Inhibitors of Inflammasome Signaling: IL-1-beta AlphaLISA Primary Screen. hit rate 4.7% among 360,000. THP-1 LPS/ATP IL-1B secretion, AlphaLISA, 16 h; active compounds read low. AID 743279, 2014. activity change, % at 57.5 µM; in the data active means activity change below about -50%; inconclusive means mostly about -30% to -49%
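Secreted IL-1B measured by AlphaLISA bead assay after 16 h compound exposure of THP-1 cells; compounds (final up to 57.5 uM) added 1 h before LPS (250 ng/mL) and ATP (1.25 mM) stimulation; lower signal means less secretion.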
S2 tox = Viability Counterscreen for Primary qHTS for Inhibitors of ATXN expression | S2 cells (HEK-293 line with an ATXN2-luciferase reporter) viability, CellTiter-Fluor protease fluorescence, 24 h | Potency, µM (series often up to 56.7 µM), actives largely listed as cytotoxic | AID 651635, 2014 | hit rate 0.49% among 400,000; further: nearly all actives have a fitted effect of over 40% in size
Numbers stand for hits; – = inactive; ? = inconclusive; · = no result given; ! = not active in a repeat; [ ] = remark or other dose. Hits are enriched below; roughly 7.1% of the tested compounds scored in any of these assays. Unless noted, the call rests on the fitted dose curve; in most records, active means well fitted curve in the direction sought with a large enough effect; inconclusive means small, poorly fitted or top-dose-only effect, or another doubt; inactive means no such curve, though single readings can be large; an effect the other way counts as inactive or inconclusive.

SMILES | PINK1 modulator | SW480 rerep | MCF10A rerep | ATXN2 expr inh | IL1B secr inh | S2 tox
O=C(O)CCCC[C@@H]1SC[C@@H]2NC(=O)N[C@@H]21 | – | – | – | – | -106.1 | –
CC(=O)C1CCC2C3CCC4CC(O)CCC4(C)C3CCC12C (stereo not given) | – | – | ? | – | – | ?
CN(C)CCc1c[nH]c2cccc(OP(=O)(O)O)c12 | · | · | · | – | · | –
Cc1ccc(C(=O)N[C@@H](C)CN2C3=NC[C@H](Cc4ccccc4)N3C[C@H]2Cc2ccc(O)cc2)cc1Br | – | 13µM | ? | 25.1µM | – | ·
NS(=O)(=O)c1cc([C@@]2(O)NC(=O)c3ccccc32)ccc1Cl | · | – | – | · | · | ·
Clc1ccc(COC(Cn2ccnc2)c2ccc(Cl)cc2Cl)cc1 (stereo not given) | – | ? | ? | 35µM! | – | ?
C[C@]12CC[C@H](O)C[C@H]1CC[C@@H]1[C@@H]2C[C@@H](O)[C@]2(C)[C@@H](C3=CC(=O)OC3)CC[C@]12O | – | ? | ? | ? | -66 | ?
CCOC(=O)C1C(C=C(C)C)C1(C)C (stereo not given) | – | · | · | · | · | ·
COCC(=O)N1CCC2(CCCN(Cc3ccncc3)C2)CC1 | – | · | · | · | · | ·
CC(C)(C)NC(=O)N1c2ccccc2Sc2ccccc21 | – | – | ? | – | – | –
CCOC(=O)C1(CCOc2ccccc2)CCN(Cc2cccc(O)c2)CC1 | – | – | – | – | -86 | –
C/C(=N\Nc1ccccc1)c1c(O)n(-c2ccccc2)c(=O)[nH]c1=O | – | – | ? | – | · | –
CCC(=O)OC1CCC2C3CCC4CC(=O)C=CC4(C)C3CCC12C (stereo not given) | – | ? | ? | – | -79.3 | –
ClC(Cl)Cl | · | – | – | · | · | ·
C=C(C)c1cc2cc(C(C)=O)c(O)cc2o1 | – | · | · | · | · | ·
CO[C@H]1[C@@H](O)CC(OC2[C@@H](O)CC(OC3[C@@H](O)C[C@H](OC4CC[C@@]5(C)C(CCC6C5CC(O)[C@]5(C)[C@H](C7=CC(=O)OC7)CCC65O)C4)O[C@@H]3C)O[C@@H]2C)O[C@@H]1C (stereo not given in full) | · | – | – | · | · | ·
CN[C@@H](C)Cc1ccccc1 | · | · | · | · | · | –
COc1cccc(-n2c(/C=C\c3ccc(Cl)cc3)nc3ccccc3c2=O)c1 | – | · | · | · | · | ·
O=C(Nc1ccc(C(F)(F)F)cc1)OC1CN2CCC1CC2 (stereo not given) | – | – | ? | – | – | –
CC(C)c1ccc(Cc2cn3cc(-c4cc5ccccc5oc4=O)nc3s2)cc1 | – | · | · | – | · | ?
Oc1ccc2c3c1O[C@H]1c4oc5ccccc5c4C[C@@]4(O)[C@@H](C2)N(CC2CC2)CC[C@]314 | – | – | – | – | -65 | –
Cc1cc(Br)c(NC(=O)CN2CC=C(c3ccccc3)CC2)c(Br)c1 | ? | ? | ? | – | – | –
CCOC(=O)[C@]12Cc3cc(C)ccc3[C@H]1N(C1CCCCC1)C(=O)c1ccccc12 | – | · | · | 4.47µM | -111.2 | 3.55µM
CC(C)(C)n1ncc2c(=O)n(Cc3cccc(Cn4cnc5c(cnn5C(C)(C)C)c4=O)c3F)cnc21 | – | –[9.22 µM] | – | – | · | –
Cc1c(C(=O)N2CCC3(CC2)OCCO3)sc2ncnc(N3CCN(c4ccccn4)CC3)c12 | · | – | – | ? | -81 | ?
Cc1cccc(-c2nc3ccc(C(=O)N4CCC5(CC4)OCCO5)cc3nc2-c2cccc(C)c2)c1 | – | ? | ? | – | -77 | –
COc1cc(N)c(Cl)cc1C(=O)N[C@@H]1CN2CCC1CC2 | · | – | – | · | · | ·

From PubChem BioAssay
